High-throughput results as filed in PubChem BioAssay.
Rab9 promoter act = activates the Rab9 promoter. Huh7 Rab9 promoter-luciferase reporter, luminescence, 24 h. Potency, µM (doses to about 9.22 µM), hits mostly activators. hit rate 2.8% among 320,000; further: nearly all actives have a fitted effect of over 60% in size
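Luminescence read-out: Huh7 cells stably expressing Rab9-luciferase, treated 24 h with compound at 37 °C, then lysed with luciferase reagent for 10 min at ambient before reading.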
SMN2 splice enh = SMN2 splice variant enhancement; HEK293 SMN2-luciferase splicing reporter, luminescence, 30-36 h; Potency, µM (doses to about 46.1 µM), usual class: activators; hit rate 2.8% among 210,000; further: nearly all actives have a fitted effect of over 55% in size
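HEK293 cells carry an SMN2 minigene-luciferase reporter in which exon 7 inclusion puts luciferase in frame. Cells were seeded at 2000 cells/well, attached for 10-12 hours, then exposed to compounds for 30-36 hours at 37C before ONE-Glo luminescence.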
ELG1 genotoxic = induces genotoxicity in HEK293T cells with luciferase-tagged ELG1 | HEK293T ELG1-luciferase reporter, luminescence, 16 h | hit rate 1.3% among 330,000 | Potency, µM (doses to about 46 µM), hits mostly activators; further: nearly all actives have a fitted effect of over 60% in size
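ELG1-luciferase HEK293T cells, 2,000/well; compound pinned in; 16 hr, 37 °C, 5% CO2; ONE-Glo, 30 min RT; luminescence on CCD imager.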
FLuc counter = counter-screen for miR-21 project: firefly luciferase inhibitors or activators. P08659. purified FLuc, Km substrates, luminescence inhibition. Potency, µM (series often up to 57.5 µM), actives largely listed as inhibitors. hit rate 6.9% among 360,000; further: nearly all actives have a fitted effect of over 55% in size
Target sequence (P08659 whole entry, looked up): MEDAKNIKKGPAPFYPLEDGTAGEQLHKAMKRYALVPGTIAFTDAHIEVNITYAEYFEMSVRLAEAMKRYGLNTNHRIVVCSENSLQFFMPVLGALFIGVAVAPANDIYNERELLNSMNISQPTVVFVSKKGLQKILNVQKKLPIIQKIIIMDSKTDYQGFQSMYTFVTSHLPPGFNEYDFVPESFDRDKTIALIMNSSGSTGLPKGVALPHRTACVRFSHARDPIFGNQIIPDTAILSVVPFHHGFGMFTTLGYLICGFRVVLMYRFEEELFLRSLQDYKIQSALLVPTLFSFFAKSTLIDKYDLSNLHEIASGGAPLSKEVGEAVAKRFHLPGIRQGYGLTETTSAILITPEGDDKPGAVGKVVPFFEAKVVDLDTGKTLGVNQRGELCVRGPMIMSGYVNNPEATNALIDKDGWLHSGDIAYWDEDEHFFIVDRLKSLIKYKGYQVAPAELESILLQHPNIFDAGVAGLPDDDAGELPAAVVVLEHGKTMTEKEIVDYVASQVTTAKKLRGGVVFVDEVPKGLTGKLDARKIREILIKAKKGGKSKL
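Purified P. pyralis luciferase, 10 nM final, with Km-level 10 uM D-luciferin and 10 uM ATP in 50 mM Tris acetate pH 7.5, 10 mM Mg acetate, 0.01% Tween-20, 0.05% BSA; 6-point qHTS titration about 60 µM downward; luminescence read.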
NPC1 prom act = NPC1 promoter activation; hit rate 2.4% among 320,000; AID 485313; Huh7 NPC1 promoter luciferase reporter, 24 h; Potency, µM (titrated, usually from 9.22 µM), most hits filed as activators; further: nearly all actives have a fitted effect of over 60% in size
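Luminescence read-out of NPC1 promoter-driven luciferase in stably transfected Huh7 cells; compounds delivered in DMSO and left 24 h at 37C, 5% CO2, qHTS titration format.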
Luc counter = blocks Kinase-Glo luciferase, a counter-screen artifact; Kinase-Glo luciferase, ATP luminescence, 8 min; Potency, µM (doses to about 38.3 µM), actives largely listed as inhibitors; Q27757; hit rate 0.28% among 200,000; further: nearly all actives have a fitted effect of over 60% in size
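Compound is pinned into ATP-containing buffer (10 uM ATP, imidazole pH 7.2, 7 mM MgCl2). Kinase-Glo luciferase reagent is then added. Light output is recorded following an 8-min room-temperature incubation.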
Each line names hits and unclear results; the compound was inactive in the other large screens; ! = not active in a repeat. Compounds with a hit are over-represented: about 7.5% of the library has one in this group of screens. The call rests on the fitted dose curve; in most records, active means well fitted curve in the direction sought with a large enough effect; inconclusive means small, poorly fitted or top-dose-only effect, or another doubt; inactive means no such curve, though single readings can be large; an effect the other way counts as inactive or inconclusive.

CCOc1cc(-c2noc(-c3cccnc3)n2)ccc1OC	none
Cc1cccc(/C=N/n2c(C)nnc2C)c1	none
O=C1CC(c2ccccc2)CC(O)=C1C=Nc1cccc(Cl)c1 (stereo not given)	FLuc counter 7.6µM
Cc1ccc(NC(=O)c2noc3c2CCCCC3)cc1C	Rab9 promoter act 0.63µM, SMN2 splice enh 7.9µM, ELG1 genotoxic inconclusive, FLuc counter 1.1µM, NPC1 prom act 0.4µM
Cc1c2ccccc2nc2c(F)c(N(C)C)c(F)c(F)c12	Rab9 promoter act inconclusive, SMN2 splice enh inconclusive, ELG1 genotoxic inconclusive, FLuc counter 9.5µM
Cc1sc2nc(COC(=O)CNC(=O)c3ccc(C(C)(C)C)cc3)[nH]c(=O)c2c1C	FLuc counter inconclusive
CC[C@]1(C(=O)OC)[C@H]2C(=O)N(C)C(=O)[C@H]2[C@H]2CN=C(SCc3ccc(OC)cc3)N21	none (no result: Rab9 promoter act, SMN2 splice enh, FLuc counter, NPC1 prom act, Luc counter)
CCn1nc(C)c(Br)c1-c1nc(CS(=O)(=O)c2ccc(F)cc2)no1	none (no result: SMN2 splice enh, Luc counter)
Cn1cnc2cc(NCc3cccs3)ccc21	ELG1 genotoxic inconclusive
O=C(NCCc1cccc(Cl)c1)c1cccs1	Rab9 promoter act 1.8µM, SMN2 splice enh 16µM, ELG1 genotoxic inconclusive, FLuc counter 15µM, NPC1 prom act 2.2µM
c1ccc(-c2csc(N3CCSCC3)n2)cc1	Rab9 promoter act inconclusive, FLuc counter 24µM
CC(C)N1C(=O)C(O)(c2c[nH]c3ccccc23)c2ccccc21 (stereo not given)	none (no result: Rab9 promoter act, ELG1 genotoxic, NPC1 prom act, Luc counter)
COc1cc(OC)cc(-c2nc(-c3ccccc3)no2)c1	Rab9 promoter act inconclusive, SMN2 splice enh 22.4µM, ELG1 genotoxic inconclusive, NPC1 prom act inconclusive
CC(CC(=O)N1CCN(c2ccc(C(F)(F)F)cn2)CC1)n1ccnc1 (stereo not given)	none
COc1ccc(-c2nc(CSCC(=O)NCc3ccco3)c(C)o2)cc1	FLuc counter 17µM
O=C(/C=C/c1ccccc1Br)c1ccc2c(c1)OCO2	FLuc counter 12µM (no result: SMN2 splice enh, Luc counter)
CCOC(=O)C1CCN(C(=O)c2cc(COc3ccc(OC)c4ccccc34)on2)CC1	Rab9 promoter act 3.5µM, ELG1 genotoxic inconclusive, FLuc counter 15µM, NPC1 prom act inconclusive (no result: SMN2 splice enh, Luc counter)
Cc1cc(C)cc(Nc2ncc3c(n2)CCCC3=O)c1	Rab9 promoter act 4µM, SMN2 splice enh 2.5µM, ELG1 genotoxic inconclusive, FLuc counter 3.4µM, NPC1 prom act 4µM
CSC1=NSC2=NC(=O)/C(=C\c3coc4ccccc4c3=O)C(=N)N12	none
CCN(CC)C(=O)c1sc(NC(=O)c2ccc3c(c2)OCO3)c(C(N)=O)c1C	Rab9 promoter act inconclusive, FLuc counter 19µM, NPC1 prom act inconclusive (no result: SMN2 splice enh, Luc counter)
C=CCn1c(SCc2ccc(C(=O)Nc3ccccc3)cc2)nnc1-c1ccccc1	FLuc counter 13.5µM
COc1ccccc1CNC(=O)CSc1nc(C)cs1	none
COc1ccc(C(=O)Nc2ccc(OCc3cc(=O)n4ccccc4n3)cc2)cc1	none (no result: Rab9 promoter act, SMN2 splice enh, ELG1 genotoxic, NPC1 prom act, Luc counter)
CN1CCN(C(CNC(=O)c2c(F)cccc2F)c2ccc3c(c2)OCO3)CC1 (stereo not given)	none (no result: Rab9 promoter act, SMN2 splice enh, ELG1 genotoxic, NPC1 prom act, Luc counter)
Cc1cnc(NC(=O)c2sc3ccccc3c2Cl)s1	Rab9 promoter act inconclusive, SMN2 splice enh 1µM, ELG1 genotoxic 0.65µM, FLuc counter 0.3µM, NPC1 prom act inconclusive
O=C(COc1ccc2c(c1)OCO2)NCc1cccs1	none (no result: Rab9 promoter act, SMN2 splice enh, FLuc counter, NPC1 prom act, Luc counter)
CCN(CC)S(=O)(=O)c1ccc(O)c(NC(=O)c2cc(-c3cc(OC)c(OC)c(OC)c3)nc3ccccc23)c1	none (no result: SMN2 splice enh, Luc counter)
COC(=O)c1c(-c2cccnc2)csc1NC(=O)c1ccc2c(c1)OCO2	Rab9 promoter act 1.6µM, ELG1 genotoxic 2.9µM, FLuc counter 1.3µM, NPC1 prom act 2.5µM (no result: SMN2 splice enh, Luc counter)
O=C1c2c(O)ccc(O)c2C(=O)c2c(NCCNCCO)ccc(NCCNCCO)c21	FLuc counter 19µM, Luc counter 13µM!
COc1ccc(CCNC(=O)CCn2c(=O)c3ccccc3n(Cc3c(C)cc(C)cc3C)c2=O)cc1OC	none (no result: Rab9 promoter act, ELG1 genotoxic, NPC1 prom act, Luc counter)
COc1cc(/C=N/Nc2nn3cnnc3c3ccccc23)ccc1O	FLuc counter 2.7µM, Luc counter 13µM
Cc1ccnc(NC(=O)COc2ccc(Cl)cc2)n1	ELG1 genotoxic inconclusive, FLuc counter 24µM (no result: SMN2 splice enh, Luc counter)
